Screens as filed in PubChem BioAssay.
ROS inducer: inducers of reactive oxygen species in cancer cells; U2OS ROS induction, H2DCF-DA fluorescence; ROS induction (% of piperlongumine), % at 10 µM; actives 2% (n = 46,000); AID 624156; in the data active means ROS induction above about 79%, passing the limit was not always enough;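 further: 0% = DMSO vehicle median and 100% = reference compound median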
An asterisk follows results filed as active. Many of the other results were omitted from the sample, so hits are more common in it than they were.

SMILES | ROS inducer
NC1=NC(=O)/C(=C/c2ccc(I)o2)S1 | 141*
C[C@@H]1CN([C@H](C)CO)C(=O)c2cccc(NC(=O)Nc3ccc(C(F)(F)F)cc3)c2O[C@H]1CN(C)Cc1ccc(-c2ccccc2)cc1 | -3
COc1ccc(CN(C)C[C@H]2Oc3c(NC(=O)Nc4ccc(C(F)(F)F)cc4)cccc3C(=O)N([C@@H](C)CO)C[C@@H]2C)cc1 | 14
C[C@H]1CN([C@@H](C)CO)C(=O)c2cc(NS(=O)(=O)c3cn(C)cn3)ccc2O[C@@H]1CN(C)Cc1ccc(Oc2ccccc2)cc1 | -7
COC(=O)C(CC#Cc1ccc2c(c1)[C@]1(C(=O)N2)[C@H](C(=O)NC[C@H](O)c2ccccc2)[C@H]2C(=O)O[C@H](c3ccccc3)[C@H](c3ccccc3)N2[C@@H]1c1ccc(OCCO)cc1)C(=O)OC | 23
COC(=O)c1ccc(N(Cc2ccccc2)S(=O)(=O)c2ccccc2)cc1 | 10
C[C@H](CO)N1C[C@H](C)[C@H](CN(C)C(=O)Nc2ccccc2)Oc2ncc(C#Cc3ccc(F)cc3)cc2C1=O | 132*
CCc1cccc(NC(=O)C2CCN(c3nn4c(=O)cc(C)nc4s3)CC2)c1 | -6
C(=Nc1ccc(N2CCOCC2)cc1)c1ccc(Sc2nc3ccccc3[nH]2)o1 | -4
C[C@H]1CN([C@@H](C)CO)C(=O)c2cccc(NC(=O)c3cnccn3)c2O[C@H]1CN(C)Cc1ccc(-c2ccccc2)cc1 | 43
C[C@H]1CN([C@@H](C)CO)C(=O)CCCn2cc(nn2)CO[C@H]1CN(C)S(=O)(=O)c1cn(C)cn1 | 9
Clc1ccc(-c2csc3ncnc(NCCN4CCOCC4)c23)cc1 | 139*
CC(C)NC(=O)N(C)C[C@H]1Oc2c(NC(=O)CCCCCC(=O)Nc3ccccc3N)cccc2C(=O)N([C@@H](C)CO)C[C@@H]1C | 12
O=c1oc2cc(O)ccc2cc1-c1nc2ccccc2s1 | 149*
CCN1CCN(C(=O)C2CCN(S(=O)(=O)c3ccc4c(c3)nc(C)n4C3CCCC3)CC2)CC1 | -18
O=C(O)CCCCCC(=O)N/N=C/c1ccc(Br)o1 | 16
CCc1ccc(-n2c(N)c(C(=O)OC)c3nc4ccccc4nc32)cc1 | 13
Cc1c(CC(=O)O)c(=O)oc2c(C)c(OC(C)C(=O)O)ccc12 (stereo unspecified) | -8
COc1cc([C@H]2c3cc(O)c(OC)cc3C[C@@](O)(CO)[C@@H]2CO)ccc1O | -10
COC(=O)CNC(c1ccccc1)c1cc(Br)ccc1N=Cc1ccccc1O (stereo unspecified) | 2
O=C(CCCCCC(=O)Nc1ccccc1O)N/N=C/c1cccc(B(O)O)c1 | -9
O=C(CCc1nc(-c2ccccc2)no1)Nc1ccccc1Cl | 3
CC(C)N(Cc1ccccc1)C(=O)C1=CCN(S(=O)(=O)c2ccc(F)cc2)CC1 | -5
CC(C)C(C(=O)O)N1C(=O)/C(=C/c2ccccc2)SC1=S (stereo unspecified) | -4
C[C@H](CO)N1C[C@H](C)[C@@H](CN(C)S(=O)(=O)c2ccc(Cl)cc2)Oc2ccc(NS(=O)(=O)c3ccccc3)cc2C1=O | 13
SMILES | ROS inducer
COCCOC(=O)N1C(=O)[C@@]2(c3cc(C#CC4(O)CCCCCC4)ccc31)[C@H](c1ccc(OCCO)cc1)N1[C@H](c3ccccc3)[C@H](c3ccccc3)OC(=O)[C@H]1[C@@H]2C(N)=O | -1
C[C@@H]1CCCCO[C@H](CN(C)Cc2ccc(C(F)(F)F)cc2)[C@@H](C)CN([C@H](C)CO)C(=O)c2cc(NC(=O)CCC(F)(F)F)ccc2O1 | 9
COc1ccc(S(=O)(=O)N(C)C[C@@H]2Oc3ncc(C#Cc4ccc(OC)c(OC)c4)cc3C(=O)N([C@H](C)CO)C[C@@H]2C)cc1 | 62
CCN1C(=O)/C(=C\c2ccc(N(C)C)cc2Cl)OC1=S | 929*
COC(=O)c1cn(C)c2ccc(S(=O)(=O)N3CCCCC3)cc2c1=O | -8
c1ccc(N=C(Nc2ccccc2)Nc2ccccc2)cc1 | -14
COc1ccc([Si](C)(C)[C@H]2[C@H](CCn3cc(CCO)nn3)O[C@@]3(C(=O)N(c4ccccc4)c4ccccc43)[C@@H]2C)cc1 | 53
Clc1ccc(-c2csc3ncnc(SCc4ccco4)c23)cc1 | -6
C[C@@H]1CN([C@H](C)CO)C(=O)CCCn2nncc2CO[C@H]1CN(C)C(=O)Nc1cccc(C(F)(F)F)c1 | -6
COC(=O)C(C)Sc1nnc2c3ccccc3n(Cc3ccccc3)c2n1 (stereo unspecified) | 146*
O=C(CSc1nnnn1-c1ccc(Cl)cc1)Nc1ccc(Cl)cc1Cl | -7
CCN(CC)S(=O)(=O)c1c(C)cc(C)cc1C | 7
CCn1c(SCC(=O)Nc2cccc(OC)c2)nnc1-c1cccc(C)c1 | 7
CNC[C@@H]1Oc2c(NC(=O)Nc3ccccc3)cccc2C(=O)N([C@H](C)CO)C[C@@H]1C | -5
C[C@H](CO)N1C[C@H](C)[C@H](CN(C)Cc2ccc(-c3ccccc3)cc2)Oc2ccc(NC(=O)Cc3cn(C)c4ccccc34)cc2CC1=O | 2
O=C(NCc1ccccn1)c1cc(-c2cccnc2)nc2ccccc12 | 1
C[C@H]1CN([C@@H](C)CO)C(=O)Cc2cc(NS(=O)(=O)c3ccc(F)cc3)ccc2O[C@H]1CN(C)Cc1ccc2c(c1)OCO2 | 109*
COC(=O)CNC(c1ccccc1)c1cc(Br)ccc1NC(=O)c1ccccc1Cl (stereo unspecified) | 97*
C[C@@H]1CN([C@@H](C)CO)C(=O)c2cccc(NS(=O)(=O)c3cn(C)cn3)c2O[C@H]1CN(C)Cc1ccc2c(c1)OCO2 | 86*
COc1ccc(CN2C(=O)c3cccc4cccc(c34)C2=O)cc1S(=O)(=O)N1CCCCCC1 | 34
COc1ccc(S(=O)(=O)N(C)C[C@@H]2Oc3ccc(NS(=O)(=O)c4ccccc4)cc3C(=O)N([C@@H](C)CO)C[C@@H]2C)cc1 | 33
C[C@H]1CN([C@@H](C)CO)C(=O)c2cccc(NC(=O)c3cnccn3)c2O[C@@H]1CN(C)Cc1ccc(-c2ccccc2)cc1 | 118*
C[C@@H]1CCCCO[C@H](CN(C)C(=O)CCCN(C)C)[C@@H](C)CN([C@H](C)CO)C(=O)c2cc(NC(=O)C3CCCCC3)ccc2O1 | 105*
C[C@H](CO)N1C[C@H](C)[C@H](CN(C)C(=O)Nc2ccc(F)cc2)Oc2ncc(-c3cccc(C(F)(F)F)c3)cc2C1=O | 91*
Cc1noc(C)c1NC(=O)N(C)C[C@H]1Oc2ccc(NC(=O)CCC(F)(F)F)cc2C(=O)N([C@H](C)CO)C[C@H]1C | -6
O=C1C[C@@](C(=O)NCCN2CCOCC2)(c2ccc([N+](=O)[O-])cc2)[C@@H](c2ccc(CO)cc2)N1CC12CC3CC(CC(C3)C1)C2 | 38
CC1(C)CC(=O)c2cc(-c3ccccc3)n(-c3ccc(S(N)(=O)=O)cc3)c2C1 | 11
